# Measured values: PubChem BioAssay (Tox21)
# Where “and” joins values, the source holds several entries; their conditions need not be identical. Identical values can stand only once. Inconclusive results are not listed. A call without a number means that no potency is given here. Where a structure was tested more than once in an assay, its records may differ in their call. Calls of active or inactive are those of the source. Unless noted, the call rests on the fitted dose curve; in most records, active means well fitted curve in the direction sought with a large enough effect in the repeat runs; inconclusive means weak or mixed curves; inactive means no such curve, though single readings can be large; an effect the other way counts as inactive or inconclusive.
# How the values were obtained:
# [1] = qHTS RealTime-Glo MT Cell Viability Assay in HepG2 cells - 16 hour (AID 1224885); further: nearly all actives have a fitted effect of over 50% in size
# Method in brief: (§1)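 Cells + NanoLuc/prosubstrate dispensed (600 cells/well) → 5 h at 37 C/5% CO2 → compounds in DMSO transferred → 40 h incubation at 37 C, luminescence read at 0, 8, 16, 24, 32, 40 h.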
# [2] = qHTS RealTime-Glo MT Cell Viability Assay in HEK293 cells - 24 hour (AID 1224886); further: nearly all actives have a fitted effect of over 50% in size; further: potency means the concentration at half of the fitted maximal effect
# Method in brief: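 Tox21 10K qHTS, HEK293, 600 cells/well, RealTime-Glo reagent co-dispensed with cells; 5 h preincubation, compound by pintool, 37 C, luminescence at 0–40 h.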
# [3] = qHTS RealTime-Glo MT Cell Viability Assay in HEK293 cells - 8 hour (AID 1224887); further: top concentration of the series differs between compounds; nearly all actives have a fitted effect of over 50% in size
# Method in brief: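 600 cells/well were plated with the nonlytic NanoLuc/prosubstrate reagent, pre-incubated 5 h, then given 23 nL of compound in DMSO. Incubation at 37 C for 40 h, with luminescence from viable-cell-reduced substrate read repeatedly from 0 h.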
# [4] = A CellTox Green Cytotoxicity Assay to monitor cytotoxicity in HEK293 cells - 16 hour (AID 1224888); further: nearly all actives have a fitted effect of over 35% in size
# Method in brief: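 HEK293 cells, 600/well, were preincubated 5 hours and then exposed to compounds at 37 C for up to 40 hours. A cell-impermeant cyanine dye staining dead-cell DNA was read by fluorescence at 0, 8, 16, 24, 32 and 40 h time points.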
# [5] = qHTS RealTime-Glo MT Cell Viability Assay in HepG2 cells - 0 hour (AID 1224889); further: nearly all actives have a fitted effect of over 50% in size
# Method in brief: as §1
# [6] = A CellTox Green Cytotoxicity Assay to monitor cytotoxicity in HepG2 cells - 8 hour (AID 1224890); further: nearly all actives have a fitted effect of over 45% in size
# Method in brief: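 HepG2 cells, 600/well, preincubated 5 h with CellTox Green dye, then exposed to Tox21 compounds in DMSO at 37 C for up to 40 h. Dead-cell DNA fluorescence read at the indicated time point.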
# [7] = qHTS assay to identify small molecule antagonists of the estrogen receptor alpha (ER-alpha) signaling pathway using the BG1 cell line in the presence of 0.1 nM 17-beta-estradiol - cell viability counter screen (AID 1259241); further: nearly all actives have a fitted effect of over 40% in size
# Method in brief: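 Viability in VM7Luc4E2 cells after 22 hr compound exposure under 0.1 nM 17beta-estradiol stimulation, by CellTiter-Fluor.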
# [8] = qHTS assay to identify small molecule antagonists of the androgen receptor (AR) signaling pathway using the MDA cell line in the presence of 0.5 nM R1881 - cell viability counter screen (AID 1259242); further: nearly all actives have a fitted effect of over 45% in size
# Method in brief: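 MDA-kb2 cells (MMTV-luciferase, AR/GR responsive) were treated with compounds plus 0.5 nM R1881 (final) for 16 hr at 37C, 0% CO2. Viability was then read in the same wells as live-cell protease fluorescence (CellTiter-Fluor, 30 min).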
# [9] = qHTS assay to identify small molecule HDAC inhibitors (AID 1259364); further: nearly all actives have a fitted effect of over 45% in size; further: potency means the concentration at half of the fitted maximal effect
# Method in brief: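 Wild-type HCT-116 cells, plated overnight at 37 C, exposed to compounds 2 hr at 37 C; luminogenic HDAC-Glo substrate then added 30 min at room temperature. Luminescence reports relative endogenous class I/II HDAC activity.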
# [10] = qHTS assay to identify small molecule HDAC inhibitors - cell viability counter screen (AID 1259365)
# Method in brief: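 Cytotoxicity was gauged in wild-type HCT-116 cells after a brief 2hr treatment with DMSO-dissolved compounds at 37C and 5% CO2, using CellTiter-Glo luminescence developed for 30min at room temperature.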
# [11] = qHTS assay to identify small molecule agonists of the sonic hedgehog signaling (Shh) pathway - cell viability counter screen (AID 1259366); further: nearly all actives have a fitted effect of over 50% in size; further: potency means the concentration at half of the fitted maximal effect
# Method in brief: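 Stable Gli1-Luc NIH/3T3 clone, 2,000 cells/well. Compound exposure 24hr at 37C. Read-out: CellTiter-Fluor fluorescence.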
# [12] = qHTS assay to identify small molecule antagonists of the sonic hedgehog signaling (Shh) pathway - cell viability counter screen (AID 1259367); further: nearly all actives have a fitted effect of over 55% in size; further: potency means the concentration at half of the fitted maximal effect
# Method in brief: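 NIH/3T3-derived Gli1-Luc reporter cells (2,000 per well) rested 4 hr at 37 C, then received DMSO compounds plus conditioned medium. After 23 hr of treatment, CellTiter-Fluor was added for 1 hr at 37C and fluorescence read.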
# [13] = qHTS assay to identify small molecule agonists of the sonic hedgehog signaling (Shh) pathway (AID 1259368; calls by dose curve;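 further: NIH/3T3-derived 3T3Gli1-Luc cells carrying a stable Gli1-driven firefly luciferase reporter; series mostly up to about 92 µM; nearly all actives have a fitted effect of over 15% in size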)
# Method in brief: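 NIH/3T3-derived 3T3Gli1-Luc cells with stably integrated Gli1-driven firefly luciferase, 2,000 cells/well, compounds added after 4 hr. Incubated 24 hr at 37C, 5% CO2; luminescence read after 30 min with luciferase reagent at room temperature.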
# [14] = qHTS assay to identify small molecule antagonists of the sonic hedgehog signaling (Shh) pathway (AID 1259369; calls by dose curve; further: nearly all actives have a fitted effect of over 45% in size; further: potency means the concentration at half of the fitted maximal effect)
# Method in brief: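 NIH/3T3-derived Gli1-Luc reporter cells plated 4 h, dosed with compound, then stimulated with conditioned medium for 24 h at 37 C. Firefly luciferase luminescence read after 30 min with detection reagent at room temperature.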
# [15] = target: Estrogen receptor beta (Homo sapiens) (UniProt Q92731); assay: qHTS assay to identify small molecule agonists of the estrogen receptor beta (ER-beta) signaling pathway (AID 1259377; active means well fitted activation curve with a large enough effect in the signal ratio in the repeat runs, not every such curve was filed as active; the % refers to the signal ratio; further: potency means the concentration at half of the fitted maximal effect)
# Method in brief: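 Measured by fluorescence intensity from a B/G FRET beta-lactamase substrate (2 h, room temperature) in ER-beta-UAS-bla HEK293T cells treated with DMSO-dissolved compounds for 16 hr at 37C and 5% CO2.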
# [16] = target: Estrogen receptor beta (Homo sapiens) (UniProt Q92731); assay: qHTS assay to identify small molecule antagonists of the estrogen receptor beta (ER-beta) signaling pathway (AID 1259378; active means well fitted inhibition curve with a large enough effect in the signal ratio in the repeat runs, not every such curve was filed as active; the % refers to the signal ratio; further: potency means the concentration at half of the fitted maximal effect)
# Method in brief: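 ER-beta-UAS-bla HEK293T (GripTite) cells in 2% charcoal-stripped FBS medium were preincubated 6 hr at 37C, dosed with compound, then stimulated with 1 nM E2 (final) for 16 hr; beta-lactamase reporter read by B/G FRET fluorescence after 2 hr substrate loading.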
# [17] = qHTS assay to identify small molecule agonists of the androgen receptor (AR) signaling pathway in the presence of an antagonist - cell viability counter screen (AID 1259379);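 further: MDA-kb2 human breast cancer cells carrying an MMTV luciferase reporter; series mostly up to about 92 µM; nearly all actives have a fitted effect of over 25% in size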
# Method in brief: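 MDA-kb2 cells (MMTV-luciferase, AR/GR), 3,000/well, 5 h attachment, then 3.0 µM nilutamide (final) and compounds at 15 concentrations. Viability by CellTiter-Fluor fluorescence after 16 h at 37 °C, 0% CO2, in the reporter wells.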
# [18] = qHTS assay to identify small molecule phospholipidosis (PLD) inducers (AID 1259344; active means well fitted curve in the direction sought with a large enough effect; an effect the other way counts as inactive or inconclusive)
# Method in brief: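 HepG2 cells on collagen I, attached 4 h at 37 C, were co-treated with compound and LipidTOX Red dye for 24 h at 37 C, then fixed with paraformaldehyde plus Hoechst 33342 and imaged by high-content microscopy for phospholipid accumulation.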
# [19] = target: Estrogen receptor (Homo sapiens) (UniProt P03372); assay: qHTS assay to identify small molecule antagonists of the estrogen receptor alpha (ER-alpha) signaling pathway using the BG1 cell line in the presence of 0.1 nM 17-beta-estradiol (AID 1259244); further: nearly all actives have a fitted effect of over 50% in size; further: potency means the concentration at half of the fitted maximal effect
# Method in brief: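 VM7Luc4E2 cells (endogenous full-length ER-alpha, 4×ERE-luciferase), kept 5 days in phenol red-free, charcoal-stripped FBS medium; 4,000 cells/well. Compounds added with 0.1 nM (final) 17beta-estradiol, 22 hr at 37C; luminescence read with ONE-Glo after 30 min.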
# Estrogen receptor (Homo sapiens), sequence (P03372 whole entry, looked up): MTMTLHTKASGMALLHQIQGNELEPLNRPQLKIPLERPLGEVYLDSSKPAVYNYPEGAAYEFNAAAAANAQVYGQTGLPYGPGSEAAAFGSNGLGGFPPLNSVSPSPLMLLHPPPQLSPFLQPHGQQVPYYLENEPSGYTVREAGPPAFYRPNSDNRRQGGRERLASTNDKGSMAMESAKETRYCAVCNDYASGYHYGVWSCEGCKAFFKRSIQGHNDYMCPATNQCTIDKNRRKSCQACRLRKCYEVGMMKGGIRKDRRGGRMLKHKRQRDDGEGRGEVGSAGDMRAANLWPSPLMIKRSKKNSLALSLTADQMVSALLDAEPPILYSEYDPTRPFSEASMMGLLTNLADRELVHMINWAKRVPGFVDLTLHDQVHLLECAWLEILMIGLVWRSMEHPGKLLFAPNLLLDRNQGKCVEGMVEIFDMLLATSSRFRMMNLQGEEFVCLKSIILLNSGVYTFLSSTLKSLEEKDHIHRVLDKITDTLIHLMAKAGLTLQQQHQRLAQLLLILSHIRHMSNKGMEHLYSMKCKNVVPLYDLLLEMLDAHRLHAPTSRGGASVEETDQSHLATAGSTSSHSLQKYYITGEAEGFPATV
# Estrogen receptor beta (Homo sapiens), sequence (Q92731 whole entry, looked up): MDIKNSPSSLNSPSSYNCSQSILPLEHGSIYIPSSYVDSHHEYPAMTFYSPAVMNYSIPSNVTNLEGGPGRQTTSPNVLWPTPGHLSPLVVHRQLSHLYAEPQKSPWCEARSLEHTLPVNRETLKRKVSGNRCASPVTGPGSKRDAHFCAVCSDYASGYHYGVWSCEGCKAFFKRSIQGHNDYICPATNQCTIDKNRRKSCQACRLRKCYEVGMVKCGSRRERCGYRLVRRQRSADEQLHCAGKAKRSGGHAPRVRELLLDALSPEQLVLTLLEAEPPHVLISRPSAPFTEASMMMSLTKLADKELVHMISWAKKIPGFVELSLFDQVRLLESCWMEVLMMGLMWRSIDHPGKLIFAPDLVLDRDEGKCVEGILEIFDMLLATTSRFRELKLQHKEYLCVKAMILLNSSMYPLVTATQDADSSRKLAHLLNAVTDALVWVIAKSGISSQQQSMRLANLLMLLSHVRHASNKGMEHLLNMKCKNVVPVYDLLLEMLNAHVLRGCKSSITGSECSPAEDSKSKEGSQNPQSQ
SMILES,outcome [1],Potency [2],Potency [3],outcome [4],Potency [5],Potency [6],Potency [7],outcome [8],Potency [9],outcome [10],Potency [11],Potency [12],outcome [13],Potency [14],Potency [15],Potency [16],Potency [17],outcome [18],Potency [19]
CCCCCC/C(C=O)=C\c1ccccc1,inactive,inactive,inactive,inactive,inactive,inactive,inactive,inactive,inactive,inactive,inactive,inactive,inactive,inactive,inactive,inactive,inactive,–,–
O=C(CC(C(=O)OC1CCCCC1)S(=O)(=O)O)OC1CCCCC1 (stereo unspecified),inactive,inactive,inactive,inactive,inactive,inactive,inactive,inactive,inactive,inactive,inactive,–,–,inactive,inactive,inactive,inactive,–,–
N[C@@H](Cc1cc(I)c(Oc2cc(I)c(O)c(I)c2)c(I)c1)C(=O)O,inactive,inactive,inactive,inactive,inactive,inactive,inactive,inactive,inactive,inactive,inactive,–,–,inactive,inactive,inactive,inactive,inactive,–
O=C(O)c1cc(C(=O)O)cc(S(=O)(=O)O)c1,inactive,inactive,inactive,inactive,inactive,inactive,inactive,inactive,inactive,inactive,inactive,–,inactive,inactive,–,–,inactive,–,–
OCCOCCN1CCN(C2=Nc3ccccc3Sc3ccccc32)CC1,inactive,inactive,inactive,inactive,inactive,inactive,inactive,inactive,inactive,inactive,inactive,inactive,inactive,inactive,inactive,inactive,inactive,inactive,–
CN(C)CCC(c1ccccc1)c1ccccn1 (stereo unspecified),inactive,inactive,inactive,inactive,inactive,inactive,inactive,inactive,inactive,inactive,inactive,inactive,inactive,inactive,inactive,inactive,inactive,inactive,–
C#C[C@]1(O)CC[C@H]2[C@@H]3CCC4=CC(=O)CC[C@@H]4[C@H]3CC[C@@]21C,inactive,inactive,inactive,inactive,–,inactive,inactive,inactive,inactive,inactive,inactive,inactive,inactive,21.7 µM (active) and 29.8 µM (active),1.37 µM (active) and 4.22 µM (active),inactive,inactive,inactive,inactive
CCCCC(CC)CO (stereo unspecified),inactive,inactive,inactive,inactive,inactive,inactive,inactive,inactive,inactive,inactive,inactive,inactive,inactive,inactive,inactive,inactive,inactive,–,–
CCCSc1ccc2nc(NC(=O)OC)[nH]c2c1,inactive,inactive,inactive,inactive,inactive,inactive,inactive,inactive,6.11 µM (active) and 10.6 µM (active),inactive,inactive,–,inactive,–,–,–,inactive,inactive,–
CCCCCCCCC/C=C/CC1CC(=O)OC1=O (stereo unspecified),inactive,inactive,inactive,inactive,inactive,inactive,inactive,inactive,inactive,inactive,inactive,inactive,–,inactive,–,–,inactive,–,–
ON=C1CCCCC1,inactive,inactive,inactive,inactive,–,inactive,inactive,inactive,inactive,inactive,inactive,inactive,–,inactive and 27.3 µM (active),inactive,inactive,inactive,–,–
O=P(OC(CCl)CCl)(OC(CCl)CCl)OC(CCl)CCl,inactive,24.4 µM (active),–,inactive,inactive,inactive,inactive,inactive,inactive,inactive,30.5 µM (active),30.5 µM (active),inactive,inactive,inactive,54.5 µM (active),inactive,–,–
OC[C@H]1O[C@@](CO)(O[C@H]2O[C@H](CO)[C@@H](O)[C@H](O)[C@H]2O)[C@@H](O)[C@@H]1O,–,–,–,inactive,–,inactive,inactive,inactive,inactive,inactive,inactive,–,inactive,inactive,inactive,inactive,inactive,inactive,inactive
CCCCCC(N)=O,inactive,inactive,inactive,inactive,–,inactive,inactive,inactive,inactive,inactive,inactive,inactive,inactive,inactive,inactive,inactive,inactive,inactive,–
CCc1ccc(CCOc2ccc(CC3SC(=O)NC3=O)cc2)nc1 (stereo unspecified),inactive,inactive,inactive,inactive,–,inactive,inactive,inactive,inactive,inactive,inactive,–,–,inactive,inactive,–,inactive,inactive,54.5 µM (active) and inactive
CCCCCCCCCCCCCCO,inactive,inactive,inactive,inactive,–,inactive,inactive,inactive,inactive,inactive,inactive,inactive,inactive,inactive,inactive,inactive,inactive,–,inactive
CC(C)(C)[C@@H](O)[C@@H](Cc1ccc(Cl)cc1)n1cncn1,inactive,–,inactive,inactive,inactive,inactive,inactive,inactive,inactive,inactive,inactive,–,inactive,–,inactive,inactive,inactive,–,–
O=c1[nH]nnc2ccccc12,inactive,inactive,inactive,inactive,–,inactive,inactive,inactive,inactive,inactive,inactive,–,inactive,inactive,inactive,inactive,inactive,–,–
CC(=O)CC(=O)Nc1ccccc1,inactive,inactive,inactive,inactive,–,inactive,inactive,inactive,inactive,inactive,inactive,–,inactive,inactive,inactive,inactive,inactive,–,–
COc1ccc(NC(C)=O)cc1N,inactive,inactive,inactive,inactive,–,inactive,inactive,inactive,inactive,inactive,inactive,inactive,–,inactive,inactive,inactive,inactive,–,inactive
Cc1cc(C)c(C)cc1C,inactive,inactive,inactive,inactive,–,inactive,inactive,inactive,inactive,inactive,inactive,–,inactive,inactive,–,–,inactive,–,inactive
C/C=C1/CC2C=CC1C2 (stereo unspecified),inactive,inactive,inactive,inactive,–,inactive,inactive,inactive,inactive,inactive,inactive,inactive,–,inactive,–,–,inactive,–,inactive
O=C(O)CCCC[C@@H]1SC[C@@H]2NC(=O)N[C@@H]21,inactive,inactive,inactive,inactive,–,inactive,inactive,inactive,inactive,inactive,inactive,–,inactive,inactive,inactive,inactive,inactive,inactive,inactive
O=C1CCC(N2C(=O)c3ccccc3C2=O)C(=O)N1 (stereo unspecified),inactive,inactive,inactive,inactive,–,inactive,inactive,inactive,inactive,inactive,inactive,–,inactive,inactive,inactive,inactive,inactive,inactive,–
